Compound activity deposited in PubChem by National Center for Advancing Translational Sciences (NCATS).
PGK inhibitor – qHTS Assay to Find Inhibitors of Phosphoglycerate Kinase; PGK/GAPDH coupled, Kinase-Glo luminescence, 60 min; actives 0.043% (n = 380,000); Phosphoglycerate kinase, glycosomal (Trypanosoma brucei brucei), P07378; Potency, µM (top dose mostly 57.5 µM), actives largely listed as inhibitors; also: nearly all actives have a fitted effect of over 60% in size
Target sequence (P07378 whole entry, looked up): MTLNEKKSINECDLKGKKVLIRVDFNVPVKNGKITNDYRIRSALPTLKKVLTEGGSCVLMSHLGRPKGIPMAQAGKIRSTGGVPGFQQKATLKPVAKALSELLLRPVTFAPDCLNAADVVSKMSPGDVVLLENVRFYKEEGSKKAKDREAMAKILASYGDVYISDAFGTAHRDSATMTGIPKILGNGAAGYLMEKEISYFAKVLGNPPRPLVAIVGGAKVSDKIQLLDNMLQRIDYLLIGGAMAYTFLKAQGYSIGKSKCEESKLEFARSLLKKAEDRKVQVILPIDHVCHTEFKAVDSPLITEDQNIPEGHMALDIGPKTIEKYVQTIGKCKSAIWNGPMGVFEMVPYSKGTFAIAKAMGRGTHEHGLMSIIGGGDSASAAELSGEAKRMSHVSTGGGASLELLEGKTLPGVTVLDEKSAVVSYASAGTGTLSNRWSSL
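Luminescent ATP detection (Kinase-Glo Plus) follows a 60-minute room-temperature incubation, with wells lacking PGK as controls. Buffer: 100 mM TEA (pH 7.6), 5 mM MgCl2, 0.01% Tween-20. Coupling enzyme GAPDH (100 nM final) supplies unstable 1,3-BPG in-well.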
PKM2 act – qHTS Assay for Activators of Human Muscle isoform 2 Pyruvate Kinase | Pyruvate kinase PKM (Homo sapiens), P14618 | purified PKM2, Kinase-Glo ATP luminescence, activation; response scale: 0% is enzyme alone, no compound | Potency, µM (top dose mostly 57.5 µM), usual class: activators | actives 0.34% (n = 260,000) | AID 1631, 2009; also: nearly all actives have a fitted effect of over 55% in size
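ATP formation by purified human PK-M2, quantified via coupled luciferase luminescence after 1 h at room temperature with 0.1 mM ADP and 0.5 mM PEP final.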
Rango dissoc inh – qHTS Assay for Inhibitors of RanGTP induced Rango (Ran-regulated importin-beta cargo) - Importin beta complex dissociation | Biochemical FRET Rango-importin beta, RanGTP-induced dissociation | Potency, µM (doses to about 46.1 µM) | actives 0.071% (n = 340,000); calls by dose curve; also: nearly all actives have a fitted effect of over 45% in size
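Rango (0.1 uM)–importin beta (0.25 uM) complex; RanGTP-RCC1 trigger; 45 min RT; CFP/YFP FRET read.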
Rango-impB inh – qHTS Assay for Inhibitors of Rango (Ran-regulated importin-beta cargo) - Importin beta complex formation; Importin subunit beta-1 (Homo sapiens), Q14974; Rango CFP/YFP FRET sensor + importin beta, 45 min; Potency, µM (highest dose often 92.2 µM); actives 0.031% (n = 340,000); AID 540263, 2011; calls by dose curve; also: nearly all actives have a fitted effect of over 15% in size
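FRET biosensor Rango (snurportin 1 IBB between N-terminal EYFP and C-terminal Cerulean), 50 nM in PBS/1 mM DTT/0.02% Tween-20/0.1% BSA, preincubated 5 min RT with compound; 0.125 microM importin beta added, 45 min RT, CFP/YFP FRET ratio read.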
Tb PFK block – qHTS Assay to Find Inhibitors of T. brucei phosphofructokinase; ATP-dependent 6-phosphofructokinase (Trypanosoma brucei brucei), O15648; T. brucei PFK, ADP-Glo luminescence; Potency, µM (titrated, usually from 57.5 µM), usual class: inhibitors; actives 0.17% (n = 330,000); AID 485367, 2010; also: nearly all actives have a fitted effect of over 60% in size
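Compounds were pin-transferred as a titration series up to 57 uM into substrate buffer (0.5 mM F6P, 0.1 mM ATP, pH 8.0), then 1.25 nM PFK was added and reactions ran 45 min before ADP-Glo detection.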
ELG1 repair inh – qHTS screen for small molecules that inhibit ELG1-dependent DNA repair in human embryonic kidney (HEK293T) cells expressing luciferase-tagged ELG1; HEK293T ELG1-luciferase reporter, luminescence, 16 h; DNA damage induced by 5-fluorouridine; Potency, µM (top dose mostly 46.1 µM), actives largely listed as inhibitors; actives 2.3% (n = 330,000); AID 504467, 2011; also: nearly all actives have a fitted effect of over 55% in size
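Quantitative HTS, concentration-response format. 2,000 cells/well co-treated with 5-fluorouridine and compound, 16 hr in 5% CO2 at 37 °C; ONE-Glo luminescence read after 30 min.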
Each line names hits and unclear results; the compound was inactive in the other large screens. A selection: hits, their analogues and other compounds. The true share with any hit is near 2.4%. Unless noted, calls follow the shape of the dose curve; as a rule, active = well fitted curve in the direction sought with a large enough effect; inconclusive = small, poorly fitted or top-dose-only effect, or another doubt; inactive = no such curve, though single readings can be large; an effect the other way counts as inactive or inconclusive.

Cc1ccc(N(NC(=O)C(O)(c2ccccc2)c2ccccc2)C(=O)CCl)cc1	Rango-impB inh inconclusive, ELG1 repair inh 21µM
CCOc1ccccc1N1CCN(C(=O)c2cc(S(=O)(=O)N3CCCCC3)ccc2C)CC1	ELG1 repair inh inconclusive (no result: PKM2 act)
CC(Oc1ccc(Br)cc1)C(=O)Nc1ccncc1 (stereo not given)	ELG1 repair inh 5.2µM
O=C(c1cccs1)N(Cc1cc2ccccc2[nH]c1=O)c1ccccc1	none
COc1ccc(N2CCN(C(=O)CCCN3C(=O)c4cccc5cccc(c45)C3=O)CC2)cc1	ELG1 repair inh 10µM
Cc1cc(C)c2cc(CN(CC3CCCO3)C(=S)NCc3ccco3)c(=O)[nH]c2c1 (stereo not given)	Rango-impB inh inconclusive, ELG1 repair inh inconclusive
NS(=O)(=O)c1ccc(NCC2COc3ccccc3O2)c([N+](=O)[O-])c1 (stereo not given)	PKM2 act 20µM
CCS(=O)(=O)Nc1cc(-c2cn3ccc(C)cc3n2)ccc1C	none (no result: PKM2 act, Rango dissoc inh, Rango-impB inh, Tb PFK block, ELG1 repair inh)
COc1ccc(N(Cc2cccs2)C(=O)Nc2cccc(Cl)c2)cc1	none (no result: PKM2 act, Rango dissoc inh, Rango-impB inh, Tb PFK block, ELG1 repair inh)
COc1ccccc1OCCNC(=O)c1cc(C2CC2)nc2c1cnn2C(C)C	ELG1 repair inh 13µM (no result: PKM2 act)
Clc1ccccc1-c1nn2c(Cn3cnc4ccccc43)nnc2s1	PKM2 act 4µM
CC(C)Cc1ccc(C(C)C(=O)Nc2ccccc2O)cc1 (stereo not given)	ELG1 repair inh 5.8µM
CCOc1ccc2[nH]cc(S(=O)(=O)c3ccc(C)cc3)c(=O)c2c1	ELG1 repair inh 16µM
CC(C)CC(C(=O)NC1CCCC1)N(Cc1cccs1)C(=O)c1snc(C(N)=O)c1N (stereo not given)	ELG1 repair inh 18µM
Cc1ccc(S(=O)(=O)N2CC3CCCC2C3)cc1 (stereo not given)	none
COc1cc(C(=O)N[C@H](C(=O)NC2CCCc3ccccc32)C(C)C)cc(OC)c1OC (stereo not given in full)	ELG1 repair inh 21µM (no result: PKM2 act)
O=C(Nc1ccccc1O)C(c1ccccc1)c1ccccc1	Rango dissoc inh inconclusive, Rango-impB inh inconclusive, ELG1 repair inh 4.6µM (no result: PKM2 act)
Cc1sc2ncnc(N3CCC(C(=O)Nc4ccccc4C(C)(C)C)CC3)c2c1C	ELG1 repair inh 9.2µM (no result: PKM2 act)
N#C/C(=C/c1ccccc1[N+](=O)[O-])c1nnc2n1CCCCC2	none
CCOC(=O)c1cc(OC(=O)c2cccc(F)c2)n(-c2ccccc2)n1	none (no result: PKM2 act, Rango dissoc inh, Rango-impB inh, Tb PFK block, ELG1 repair inh)
Nc1c(S(=O)(=O)c2cccs2)c2nc3ccccc3nc2n1/N=C/c1cccc(O)c1	ELG1 repair inh 18.4µM
COCCn1c(SCc2nc3sc(C(=O)OC)c(C)c3c(=O)[nH]2)nc2ccccc21	Rango-impB inh inconclusive
CN(NS(=O)(=O)c1ccccc1)c1nc2ccccc2nc1C(F)(F)F	none
COc1cccc(N2CCN(CC(=O)NC(=O)NC3CCCCC3)CC2)c1	none (no result: PKM2 act)
Cc1ccccc1NC(=O)C(=Cc1ccc(C(=O)O)cc1)C(=O)Nc1ccccc1C	ELG1 repair inh 12µM
COc1ccc(Nc2nc(Nc3ccc(OC)cc3)nc(SC3=NCCS3)n2)cc1	ELG1 repair inh 18µM
COc1ccc(-c2c(C#CC(C)(C)O)c3ccccc3n2C)cc1	Rango dissoc inh inconclusive, Rango-impB inh inconclusive (no result: PKM2 act)
CC(=O)NS(=O)(=O)c1ccc2sc(C)nc2c1	none
Cc1cccc(-c2nnn3c2nc(NCCc2ccc(S(N)(=O)=O)cc2)c2ccccc23)c1	Rango-impB inh inconclusive, ELG1 repair inh 2.59µM
COc1cc(C(=O)N[C@H](C(=O)NC2CCCCCC2)C(C)C)cc(OC)c1OC	none
Cc1sc2nc3c4ccccc4c(NCc4ccco4)nn3c(=O)c2c1C	Rango-impB inh inconclusive, ELG1 repair inh inconclusive
CCN(CC(=O)Nc1ccc(NC(C)=O)cc1)C(=O)/C=C/c1c(C)nn(-c2ccc(F)cc2)c1Cl	ELG1 repair inh 5.8µM (no result: PKM2 act)
CCN1CCN(C(=O)CCn2c(=O)c3cccn3c3cccnc32)CC1	Rango dissoc inh inconclusive, Rango-impB inh inconclusive (no result: PKM2 act)
CCc1c(C)c2ccc(OCC(=O)N(C)C)c(C)c2oc1=O	ELG1 repair inh inconclusive
Cc1ccccc1SCC(=O)OCC(=O)NCCNC(=O)COC(=O)CSc1ccccc1C	ELG1 repair inh inconclusive (no result: PKM2 act)
O=C1c2cc(S(=O)(=O)NCCO)ccc2-c2ccc(S(=O)(=O)NCCO)cc21	PKM2 act 5.6µM
COc1ccc(CCNC(=O)c2ccc3c(c2)CCN3S(=O)(=O)c2ccccc2)cc1OC	none (no result: PKM2 act, Rango dissoc inh, Rango-impB inh, Tb PFK block, ELG1 repair inh)
COc1ccc(OC2CCN(S(=O)(=O)c3ccc(OC)cc3)CC2)cc1	ELG1 repair inh 15µM (no result: PKM2 act)
N#C/C(=N\Nc1cccc([N+](=O)[O-])c1)C(=O)c1ccc(Br)cc1	ELG1 repair inh 1.83µM
CC(CCc1ccccc1)NC(=O)C1CCC1 (stereo not given)	none (no result: PKM2 act, Tb PFK block, ELG1 repair inh)
CCOc1ccc(OCCN2C(=O)c3ccccc3C2=O)cc1	Tb PFK block inconclusive, ELG1 repair inh 8.2µM
O=C(COc1ccccc1[N+](=O)[O-])Nc1cccc(S(=O)(=O)N2CCCC2)c1	ELG1 repair inh 16µM (no result: PKM2 act)
COc1ccc(Cn2nnc3c(C)n[nH]c(=O)c32)cc1	none (no result: PKM2 act)
O=C(CN1CCN(Cc2ccc(F)cc2Cl)S1(=O)=O)Nc1ccc(F)cc1	none (no result: PKM2 act, Rango dissoc inh, Rango-impB inh, Tb PFK block, ELG1 repair inh)
COc1ccccc1CCNC(=O)C(=O)NCC1OCCCN1S(=O)(=O)c1cc(C)ccc1C (stereo not given)	ELG1 repair inh 21µM
CCOC(=O)c1sc2nccc(N(C)C)c2c1N=CNOCc1c(F)cccc1Cl	ELG1 repair inh 16.4µM
CN(C)/C=C/C(=O)c1ccn(S(=O)(=O)c2ccccc2)c1	Rango-impB inh inconclusive (no result: PKM2 act)
CCOC(=O)C1=C(C)NC(C)=C(C(=O)OCC)C1C(=O)OCC(=O)NC1CCCCC1	ELG1 repair inh 10µM (no result: PKM2 act)
O=C1Nc2cccc3c2N(CCC3)C2=C1CCC2	none (no result: PKM2 act, Rango dissoc inh, Rango-impB inh, Tb PFK block, ELG1 repair inh)
COc1ccc(N2CCN(c3cc(C)nc4ccc(OC)cc34)CC2)cc1	ELG1 repair inh 13µM
